Source: PubChem BioAssay AID1159580 (chemical genetic matrix, 2015)
Values joined by “and” are separate entries in the source; they are usually repeats but may differ in a detail not shown here. Equal values may be shown once. Among all 5,500 compounds or so, about 2,000 (36%) were called active. About 18% were inconclusive and are not listed. Rule as the data show it: active = normalized growth mostly below about 0.91 (no sharp cut-off); inconclusive = no clear call, values can overlap the other calls; inactive = mostly above about 0.92. Some of the results follow.

Experiment: chemical genetic growth profiling, strain panel (AID 1159580);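 also: tested at 20 µM; growth read once vehicle control cultures reached saturation at 30 °C; 1 = growth at the plate median or of vehicle wells; lower values mean less growth of the strain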
Details: S. cerevisiae deletion strains, growth OD

Measured: normalized growth

CC(C)(C)CC(C)(C)c1ccc(O)c(Cc2ccc(Cl)cc2Cl)c1
inactive: locus YAL021C, strain ccr4, stronger effect = lower value 1 | locus YAL026C, strain drs2, stronger effect = lower value 1.03 | locus YAL030W, strain snc1, stronger effect = lower value 1.01 | locus YBL061C, strain skt5, stronger effect = lower value 1.01 | locus YBR009C, strain hhf1, stronger effect = lower value 0.995 | locus YBR021W, strain FUR4, stronger effect = lower value 0.993 | locus YBR023C, strain chs3, stronger effect = lower value 1.02 | locus YBR171W, strain sec66, stronger effect = lower value 1.02 | locus YBR229C, strain ROT2, stronger effect = lower value 1.01 | locus YBR231C, strain swc5, stronger effect = lower value 1.01 | locus YBR279W, strain paf1, stronger effect = lower value 1.02 | locus YCL011C, strain gbp2, stronger effect = lower value 1.01 | locus YCL016C, strain dcc1, stronger effect = lower value 1.01 | locus YCL029C, strain bik1, stronger effect = lower value 1.02 | locus YCL061C, strain MRC1, stronger effect = lower value 1.02 | locus YCL069W, strain vba3, stronger effect = lower value 1.03 | locus YCR088W, strain abp1, stronger effect = lower value 1.02 | locus YDL005C, strain med2, stronger effect = lower value 1.03 | locus YDL035C, strain GPR1, stronger effect = lower value 1.01 | locus YDL040C, strain nat1, stronger effect = lower value 1 | locus YDL074C, strain BRE1, stronger effect = lower value 1.01 | locus YDL101C, strain DUN1, stronger effect = lower value 1 | locus YDL134C, strain PPH21, stronger effect = lower value 1 | locus YDL185W, strain tfp1, stronger effect = lower value 1.01 | locus YDL192W, strain arf1, stronger effect = lower value 1.01 | locus YDR001C, strain nth1, stronger effect = lower value 1.02 | locus YDR069C, strain doa4, stronger effect = lower value 1.02 | locus YDR101C, strain arx1, stronger effect = lower value 0.997 | locus YDR137W, strain rgp1, stronger effect = lower value 1.03 | locus YDR159W, strain sac3, stronger effect = lower value 1.02 | locus YDR162C, strain NBP2, stronger effect = lower value 1 | locus YDR195W, strain ref2 1.08 | locus YDR297W, strain sur2, stronger effect = lower value 1.01 | locus YDR318W, strain mcm21, stronger effect = lower value 1.01 | locus YDR334W, strain swr1, stronger effect = lower value 1.04 | locus YDR335W, strain msn5, stronger effect = lower value 1.04 | locus YDR388W, stronger effect = lower value 1.01 | locus YDR392W, strain spt3, stronger effect = lower value 0.894 | locus YDR502C, strain sam2, stronger effect = lower value 1.02 | locus YEL003W, strain gim4, stronger effect = lower value 1.02 | locus YEL037C, strain rad23, stronger effect = lower value 1.02 | locus YEL061C, strain CIN8 (second series), stronger effect = lower value 1.03 | locus YEL061C, strain CIN8, stronger effect = lower value 1 | locus YER015W, strain faa2, stronger effect = lower value 1.01 | locus YER016W, strain bim1, stronger effect = lower value 1.03 | locus YER110C, stronger effect = lower value 1.02 | locus YER111C, strain swi4, stronger effect = lower value 1.05 | locus YER155C, strain BEM2 (second series), stronger effect = lower value 1.08 | locus YER155C, strain BEM2, stronger effect = lower value 0.998 | locus YER167W, strain BCK2, stronger effect = lower value 1 | locus YFR010W, strain ubp6, stronger effect = lower value 1.02 | locus YGL078C, strain dbp3, stronger effect = lower value 1.02 | locus YGL086W, strain mad1, stronger effect = lower value 1.01 | locus YGL167C, strain pmr1, stronger effect = lower value 1.02 | locus YGL173C, strain kem1, stronger effect = lower value 1.02 | locus YGL227W, strain vid30, stronger effect = lower value 1.02 | locus YGL240W, strain doc1, stronger effect = lower value 1.03 | locus YGL248W, strain PDE1, stronger effect = lower value 1 | locus YGL253W, strain hxk2, stronger effect = lower value 1.03 | locus YGR078C, strain PAC10, stronger effect = lower value 0.997 | locus YGR135W, strain pre9, stronger effect = lower value 1.01 | locus YGR229C, strain SMI1, stronger effect = lower value 0.992 | locus YGR252W, strain gcn5, stronger effect = lower value 1.04 | locus YHR013C, strain ard1, stronger effect = lower value 1.02 | locus YHR027C, strain rpn1, stronger effect = lower value 1.02 | locus YHR030C, strain SLT2, stronger effect = lower value 1 and 1.03 | locus YHR079C, strain IRE1 (second series), stronger effect = lower value 1.01 | locus YHR079C, strain IRE1, stronger effect = lower value 1.05 | locus YHR094C, strain hxt1, stronger effect = lower value 1.01 | locus YHR129C, strain ARP1, stronger effect = lower value 1.01 | locus YHR142W, strain chs7, stronger effect = lower value 1.02 | locus YHR200W, strain rpn10, stronger effect = lower value 1.01 | locus YIL066C, strain RNR3, stronger effect = lower value 1.01 | locus YIL073C, strain SPO22, stronger effect = lower value 1.04 | locus YIL125W, strain kgd1, stronger effect = lower value 1.02 | locus YIR030C, strain dcg1, stronger effect = lower value 1.02 | locus YJL092W, strain hpr5, stronger effect = lower value 1.02 | locus YJL095W, strain BCK1 (second series), stronger effect = lower value 1.01 | locus YJL095W, strain BCK1, stronger effect = lower value 1.01 and 1.04 | locus YJL115W, strain asf1, stronger effect = lower value 1.04 | locus YJL129C, strain trk1, stronger effect = lower value 0.981 | locus YJL134W, strain LCB3, stronger effect = lower value 1.01 | locus YJL154C, strain vps35, stronger effect = lower value 1.02 | locus YJL164C, strain tpk1, stronger effect = lower value 0.994 | locus YJL166W, strain qcr8, stronger effect = lower value 1.02 | locus YJL168C, strain set2, stronger effect = lower value 1.01 | locus YJL187C, strain SWE1 (second series), stronger effect = lower value 1.01 | locus YJL187C, strain SWE1, stronger effect = lower value 1.01 | locus YJR043C, strain POL32, stronger effect = lower value 1.01 | locus YJR066W, strain TOR1, stronger effect = lower value 0.925
